Drawing on PubChem BioAssay (NCI), this text covers growth for 8 compounds.

Holding throughout (experiment): NCI-60 one-dose screen, 48 h (100 = growth as untreated, 0 = no growth, -100 = all killed)
Common to all, as to conditions: 10 µM unless noted

Assay [1] has as its system SR leukemia.
Assay [2] deals with RPMI-8226 leukemia.
Assay [3] relates to OVCAR-8 ovarian.
Assay [4] deals with OVCAR-5 ovarian.
Assay [5] relates to OVCAR-4 ovarian.
For assay [6], the system named is SK-OV-3 ovarian.
The test system of assay [7] is IGROV1 ovarian.
Assay [8] concerns OVCAR-3 ovarian.
Assay [9] has as its system HS 578T breast.
In assay [10] the test system is NCI/ADR-RES ovarian.
For assay [11], the system named is T-47D breast.
In assay [12] the test system is BT-549 breast.
The subject of assay [13] is MDA-MB-435 melanoma.
The test system of assay [14] is SW-620 colon.
The subject of assay [15] is MCF7 breast.
Assay [16] concerns HCT-116 colon.
The subject of assay [17] is HCC-2998 colon.
The test system of assay [18] is KM12 colon.

About 83,000 compounds went through this panel and 20% of them were active in at least one assay; those are over-represented in the sample as a whole.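 Growth was measured after 48 h exposure to one concentration of compound in 96-well plates. Values under 10 count as active.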 Values without a mark were called inactive. The source made the active and inactive calls.

Turning to `CC1CN(Cc2ccco2)C(=S)N(c2ccccc2)C1=O` (centres undefined), the growth is 91.2% in assay [1]; 88.1% in assay [2]; 104% in assay [3]; 105% in assay [4]; 97% in assay [5]; 105% in [6]. The growth in [7] is 106%; in assay [8] it was 106%; in assay [9] it was 101%; in assay [10] it was 108%; in assay [11], 83.1%; in assay [12] it was 94.6%. The growth was 100% in assay [13]; 102% in assay [14]; 102% in [15]; 88.9% in assay [16]; 113% in assay [17]; 99.9% in [18].
For `NC(CC(=O)O)C(=O)OCc1ccccc1` (centres undefined), the growth in [1] is 107%; in [2], 98.7%; in assay [3] it was 101%; in assay [4], 101%; in assay [5] it was 89.6%; in assay [6], 82.9%. The growth in assay [7] was 105%; in assay [8], 110%; in assay [9] it was 101%; in assay [10] it was 101%; in assay [11] it was 83.8%; in assay [12], 108%. Moreover, the growth in assay [13] is 86.3%; in [14] it was 107%; in [15] it was 104%; in assay [16], 96.9%; in assay [17] it was 104%; in assay [18] it was 106%.
Turning to `C=C1CC2(OC1=O)C(=O)N(CCCCCCCCCCCCN1C(=O)C3(CC(=C)C(=O)O3)c3ccccc31)c1ccccc12` (centres undefined), the growth in assay [1] is 2.62% (active); in assay [2], 3.98% (active); in assay [3] it was 57%; in assay [4], 99.9%; in [5] it was 88.9%; in [6] it was 105%. Besides, the growth in assay [7] is 64.8%; in assay [8] it was 66.8%; in [9], 91.1%; in assay [10] it was 83.2%; in assay [11], 64.8%; in assay [12], 84%. In addition, the growth in assay [13] is 73.1%; in assay [14] it was 26.1%; in assay [15] it was 38%; in assay [16], 61.3%; in assay [17], 92.8%; in assay [18], 93.6%.
Regarding `Cc1cc2cc3cc(C)c(N(C)C)cc3[n+](C)c2cc1N(C)C`, the growth is 76.9% in assay [1]; 4.78% (active) in assay [2]; 23.4% in [3]; 63.4% in assay [4]; 38.5% in assay [5]; 20.2% in [6]. Also, the growth is -3.39% (active) in assay [7]; -7.45% (active) in assay [8]; 33.1% in assay [9]; 78.4% in assay [10]; 16.4% in assay [11]; -28.7% (active) in assay [12]. Further, the growth was 35.3% in assay [13]; 14.6% in assay [14]; 14% in [15]; 12.6% in [16]; 25.6% in assay [17]; 3.5% (active) in [18].
For the compound `COc1nc2c(cc1S(=O)(=O)c1ccccc1)CCc1c-2cnn1Cc1ccccc1`, the growth in assay [1] is 26.2%; in assay [2] it was 32.8%; in assay [3] it was 54%; in assay [4] it was 93.6%; in [5], 35.2%; in assay [6] it was 58%. Also, the growth was 80.5% in assay [7]; 64.5% in assay [8]; 79.9% in assay [9]; 48.2% in assay [10]; 16.3% in [11]; 62.8% in [12]. In addition, the growth in assay [13] was 58.9%; in [14], 74.1%; in [15], 15.4%; in assay [16], 32.5%; in assay [17] it was 60.5%; in assay [18], 27.7%.
With `CN1CCN(Cc2ccc(NC(=O)c3[nH]ncc3Nc3ncnc4c3CCC4)cc2)CC1`, the growth in assay [1] is -18.6% (active); in [2], -9.23% (active); in assay [3], 11.9%; in [4], -0.195% (active); in assay [5], 6.83% (active); in assay [6], 24.5%. The growth in [7] is 19.2%; in [8], -5.87% (active); in assay [9], 16.1%; in assay [10], 71.7%; in assay [11], 32.3%; in [12], -7.15% (active). Also, the growth in [13] is 29.6%; in [14] it was 7.76% (active); in assay [15], 11.3%; in [16], 5.79% (active); in assay [17] it was 13.1%; in assay [18] it was 6.55% (active).
For `Cc1ccc2c(NCCCN(C)C)c3c(C)nn(C)c3nc2c1`, the growth in assay [1] was 5.55% (active); in [2], 27.8%; in assay [3], -5.26% (active); in assay [4], 39.3%; in assay [5], 28.7%; in assay [6], 39.2%. The growth in assay [7] was 29.2%; in assay [8] it was 49.3%; in assay [9] it was 74.1%; in [10], 45.3%; in assay [11], 44.8%; in assay [12] it was 54.3%. Further, the growth in assay [13] is 37.1%; in assay [14], 23.5%; in [15], 5.14% (active); in assay [16], 20.2%; in assay [17], 59.3%; in assay [18] it was 32.8%.
On to `COc1cc(-c2cnc3nonc3n2)c(OC)c2c1OCO2`, for which the growth is 50.1% in [1]; 65.7% in assay [2]; 97.8% in [3]; 124% in assay [4]; 75.3% in assay [5]; 105% in [6]. Further, the growth is 82.7% in assay [7]; 76.9% in assay [8]; 105% in assay [9]; 99.3% in assay [10]; 85.4% in assay [11]; 105% in assay [12]. In addition, the growth in [13] was 111%; in assay [14] it was 101%; in assay [15], 81.3%; in [16], 99.1%; in assay [17] it was 102%; in [18] it was 103%.
